# In PubChem BioAssay (NCI):
# This is part of a sample that, as a whole, favours compounds with a hit. Of some 79,000 tested, about 15% had one in any assay. Values without a mark were called inactive. Active and inactive are the calls of the source. Rule as the data show it: active = growth inhibition above about 70%; inactive = the rest.
# Assays:
# [1] = NCI Yeast Anticancer Drug Screen. Data for the rad52 strain (AID 147);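 also: 0% = growth of vehicle-treated control cultures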; conditions: S. cerevisiae rad52 mutant growth inhibition, hits give high values
# How it was run: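 Measured: yeast growth inhibition. System: strain with a defined DNA damage repair alteration. Reference: vehicle-treated control cultures.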
# [2] = NCI Yeast Anticancer Drug Screen. Data for the wt1 strain (AID 149);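 also: 0% = growth of vehicle-treated wt1 cultures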; conditions: S. cerevisiae wt1 strain (SPY 50644) growth inhibition, hits give high values
# How it was run: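 Measured: growth of wt1 yeast under compound versus vehicle treatment, reported as inhibition.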
# [3] = NCI Yeast Anticancer Drug Screen. Data for the rad50EPP+ strain (AID 151);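 also: 0% = growth of vehicle-treated control cultures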; conditions: S. cerevisiae rad50 mutant strain, hits give high values
# How it was run: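 One strain with a rad50 alteration (rad50EPP+) was compound-treated, its growth then compared to that of vehicle controls.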
# [4] = NCI Yeast Anticancer Drug Screen. Data for the mgt1 strain (AID 153); conditions: S. cerevisiae mgt1 mutant growth inhibition, hits give high values
# How it was run: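 After exposure of the mgt1 yeast mutant to compound, growth was measured and reported as inhibition compared with vehicle controls.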
# [5] = NCI Yeast Anticancer Drug Screen. Data for the rad50 strain (AID 155);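 also: 0% = growth of vehicle-only cultures of the same strain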; conditions: S. cerevisiae rad50 strain growth inhibition, hits give high values
# How it was run: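 Growth of the mutant yeast was measured after compound exposure and referenced to vehicle-treated cultures.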
# [6] = NCI Yeast Anticancer Drug Screen. Data for the mec2-1 strain (AID 157); conditions: S. cerevisiae mec2-1 strain, hits give high values
# How it was run: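 Test agents were screened against the mec2-1 yeast strain, with defined DNA repair or cell cycle alteration. Growth was scored as inhibition against vehicle-only controls.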
# [7] = NCI Yeast Anticancer Drug Screen. Data for the rad14 strain (AID 159);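 also: 0% = growth of vehicle-treated control cultures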; conditions: S. cerevisiae rad14 strain growth inhibition, hits give high values
# How it was run: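 Here, inhibition of yeast growth was measured after compound exposure, using a strain with a genetic defect in DNA damage repair and vehicle-treated cultures as the reference.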
# [8] = NCI Yeast Anticancer Drug Screen. Data for the sgs1 mgt1 strain (AID 161);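 also: 0% = growth of cultures given vehicle only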; conditions: S. cerevisiae sgs1 mgt1 strain, hits give high values
# How it was run: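 Read-out: growth inhibition vs vehicle controls. Cells: mutant yeast strain deficient in DNA damage repair.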
# [9] = NCI Yeast Anticancer Drug Screen. Data for the cln2 rad14 strain (AID 165);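 also: 0% = growth equal to vehicle treated cultures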; conditions: S. cerevisiae cln2 rad14 strain, hits give high values
# How it was run: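 Growth of compound-exposed yeast (cln2 rad14 genotype) measured and expressed as inhibition relative to vehicle.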
# [10] = NCI Yeast Anticancer Drug Screen. Data for the bub3 strain (AID 167); conditions: S. cerevisiae bub3 mutant strain, hits give high values
# How it was run: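 Whole-cell yeast assay. The mutant strain was incubated with compounds, and growth inhibition was determined by comparison with vehicle-treated cells.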
# [11] = NCI Yeast Anticancer Drug Screen. Data for the wt2 strain (AID 169);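 also: 0% = growth of vehicle-treated yeast cultures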; conditions: S. cerevisiae wt2 strain growth inhibition, hits give high values
# How it was run: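 Genetically defined yeast strains from a DNA-repair/cell-cycle panel were used. Compound-exposed yeast growth was measured, and the inhibition was calculated relative to vehicle treatment.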
# [12] = NCI Yeast Anticancer Drug Screen. Data for the mlh1 strain (AID 171);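 also: 0% = growth of vehicle-treated control cultures of the same strain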; conditions: S. cerevisiae mlh1 strain growth inhibition, hits give high values
# How it was run: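 Here the genetically defined yeast mutant is grown with each compound, and the extent to which its growth falls below that of vehicle-exposed cells is reported.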
# [13] = NCI Yeast Anticancer Drug Screen. Data for the mlh1 rad18 strain (AID 175); conditions: S. cerevisiae mlh1 rad18 strain growth inhibition, hits give high values
# How it was run: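 In this whole-cell yeast screen, a strain with altered DNA damage repair is challenged with compound, and its growth is measured against matched vehicle-treated controls.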
# [14] = NCI Yeast Anticancer Drug Screen. Data for the rad18 strain (AID 177); conditions: S. cerevisiae rad18 mutant growth inhibition, hits give high values
# How it was run: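 Screen uses a yeast strain with a defined lesion in DNA damage repair; compound effect is read as loss of growth compared to untreated vehicle cultures.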
# [15] = NCI Yeast Anticancer Drug Screen. Data for the CLN2oe strain (AID 163);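 also: 0% = growth of vehicle-only control cultures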; conditions: S. cerevisiae CLN2oe strain, hits give high values
# How it was run: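 Here, growth inhibition in a cell-cycle-altered yeast strain after compound exposure was quantified against vehicle control growth.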
# [16] = NCI Yeast Anticancer Drug Screen. Data for the sgs1 strain (AID 173);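 also: 0% = growth of vehicle-only control cultures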; conditions: S. cerevisiae sgs1 mutant, hits give high values
# How it was run: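 Relative growth inhibition, referenced to vehicle, was determined in a yeast strain with a defined alteration affecting DNA damage repair or cell cycle control after compound exposure.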
# [17] = at 5.0 µM (retest, dose inferred, filed as 0.5)
# [18] = at 50.0 µM (retest, dose inferred, filed as 5.0)
compound,measurement,setting,value
CC(=O)Nc1ccc(/C=C(\C#N)c2ccc(C)cc2)cc1,growth inhibition,[1]; at 1.2 µM,-10%
same,growth inhibition,[1]; at 3.7 µM,0%
same,growth inhibition,[1]; at 11.0 µM,-5%
same,growth inhibition,[1]; at 33.0 µM,-2%
same,growth inhibition,[1]; at 100.0 µM,1%
same,growth inhibition,[2]; at 1.2 µM,0%
same,growth inhibition,[2]; at 3.7 µM,-2%
same,growth inhibition,[2]; at 11.0 µM,-6%
same,growth inhibition,[2]; at 33.0 µM,-6%
same,growth inhibition,[2]; at 100.0 µM,1%
same,growth inhibition,[3]; at 1.2 µM,-11%
same,growth inhibition,[3]; at 3.7 µM,-20%
same,growth inhibition,[3]; at 11.0 µM,-18%
same,growth inhibition,[3]; at 33.0 µM,-8%
same,growth inhibition,[3]; at 100.0 µM,-5%
same,growth inhibition,[4]; at 1.2 µM,-6%
same,growth inhibition,[4]; at 3.7 µM,-16%
same,growth inhibition,[4]; at 11.0 µM,-17%
same,growth inhibition,[4]; at 33.0 µM,-10%
same,growth inhibition,[4]; at 100.0 µM,-13%
same,growth inhibition,[5]; at 1.2 µM,-25%
same,growth inhibition,[5]; at 3.7 µM,-23%
same,growth inhibition,[5]; [17],30%
same,growth inhibition,[5]; at 11.0 µM,-23%
same,growth inhibition,[5]; at 33.0 µM,-13%
same,growth inhibition,[5]; [18],93% (active)
same,growth inhibition,[5]; at 50.0 µM,28.4%
same,growth inhibition,[5]; at 100.0 µM,-1%
same,growth inhibition,[6]; at 1.2 µM,-16%
same,growth inhibition,[6]; at 3.7 µM,-23%
same,growth inhibition,[6]; [17],40%
same,growth inhibition,[6]; at 11.0 µM,-22%
same,growth inhibition,[6]; at 33.0 µM,-33%
same,growth inhibition,[6]; [18],95% (active)
same,growth inhibition,[6]; at 50.0 µM,18.7%
same,growth inhibition,[6]; at 100.0 µM,-30%
same,growth inhibition,[7]; at 1.2 µM,1%
same,growth inhibition,[7]; at 3.7 µM,-9%
same,growth inhibition,[7]; at 11.0 µM,-5%
same,growth inhibition,[7]; at 33.0 µM,4%
same,growth inhibition,[7]; at 100.0 µM,1%
same,growth inhibition,[8]; [17],-12%
same,growth inhibition,[8]; [18],45%
same,growth inhibition,[8]; at 50.0 µM,24.6%
same,growth inhibition,[9]; [17],63%
same,growth inhibition,[9]; [18],2%
same,growth inhibition,[9]; at 50.0 µM,19.2%
same,growth inhibition,[10]; at 1.2 µM,-27%
same,growth inhibition,[10]; at 3.7 µM,-21%
same,growth inhibition,[10]; [17],-11%
same,growth inhibition,[10]; at 11.0 µM,-12%
same,growth inhibition,[10]; at 33.0 µM,7%
same,growth inhibition,[10]; [18],39%
same,growth inhibition,[10]; at 50.0 µM,63.7%
same,growth inhibition,[10]; at 100.0 µM,-16%
same,growth inhibition,[11]; at 1.2 µM,-1%
same,growth inhibition,[11]; at 3.7 µM,9%
same,growth inhibition,[11]; at 11.0 µM,6%
same,growth inhibition,[11]; at 33.0 µM,5%
same,growth inhibition,[11]; at 100.0 µM,0%
same,growth inhibition,[12]; at 1.2 µM,-20%
same,growth inhibition,[12]; at 3.7 µM,-21%
same,growth inhibition,[12]; at 11.0 µM,-18%
same,growth inhibition,[12]; at 33.0 µM,-6%
same,growth inhibition,[12]; at 100.0 µM,-10%
same,growth inhibition,[13]; [17],34%
same,growth inhibition,[13]; [18],97% (active)
same,growth inhibition,[13]; at 50.0 µM,24.6%
same,growth inhibition,[14]; at 1.2 µM,-18%
same,growth inhibition,[14]; at 3.7 µM,-9%
same,growth inhibition,[14]; at 11.0 µM,-17%
same,growth inhibition,[14]; at 33.0 µM,-3%
same,growth inhibition,[14]; at 100.0 µM,-16%
OCC1OC(OCC(O)C(O)C(O)C(/C=N/Nc2ccccc2)=N/Nc2ccccc2)C(O)C(O)C1O (stereo unspecified),growth inhibition,[1]; at 1.2 µM,2%
same,growth inhibition,[1]; at 3.7 µM,9%
same,growth inhibition,[1]; at 11.0 µM,16%
same,growth inhibition,[1]; at 33.0 µM,18%
same,growth inhibition,[1]; at 100.0 µM,45%
same,growth inhibition,[2]; at 1.2 µM,4%
same,growth inhibition,[2]; at 3.7 µM,17%
same,growth inhibition,[2]; at 11.0 µM,21%
same,growth inhibition,[2]; at 33.0 µM,24%
same,growth inhibition,[2]; at 100.0 µM,28%
same,growth inhibition,[3]; at 1.2 µM,9%
same,growth inhibition,[3]; at 3.7 µM,30%
same,growth inhibition,[3]; at 11.0 µM,38%
same,growth inhibition,[3]; at 33.0 µM,40%
same,growth inhibition,[3]; at 100.0 µM,37%
same,growth inhibition,[4]; at 1.2 µM,3%
same,growth inhibition,[4]; at 3.7 µM,12%
same,growth inhibition,[4]; at 11.0 µM,11%
same,growth inhibition,[4]; at 33.0 µM,11%
same,growth inhibition,[4]; at 100.0 µM,5%
same,growth inhibition,[5]; at 1.2 µM,-5%
same,growth inhibition,[5]; at 3.7 µM,13%
same,growth inhibition,[5]; [17],15%
same,growth inhibition,[5]; at 11.0 µM,29%
same,growth inhibition,[5]; at 33.0 µM,32%
same,growth inhibition,[5]; [18],22%
same,growth inhibition,[5]; at 50.0 µM,99.2% (active)
same,growth inhibition,[5]; at 100.0 µM,55%
same,growth inhibition,[6]; at 1.2 µM,-2%
same,growth inhibition,[6]; at 3.7 µM,16%
same,growth inhibition,[6]; [17],1%
same,growth inhibition,[6]; at 11.0 µM,20%
same,growth inhibition,[6]; at 33.0 µM,31%
same,growth inhibition,[6]; [18],13%
same,growth inhibition,[6]; at 50.0 µM,99.5% (active)
same,growth inhibition,[6]; at 100.0 µM,68%
same,growth inhibition,[8]; [17],7%
same,growth inhibition,[8]; [18],-2%
same,growth inhibition,[8]; at 50.0 µM,93.3% (active)
same,growth inhibition,[15]; at 1.2 µM,4%
same,growth inhibition,[15]; at 3.7 µM,8%
same,growth inhibition,[15]; at 11.0 µM,10%
same,growth inhibition,[15]; at 33.0 µM,9%
same,growth inhibition,[15]; at 100.0 µM,40%
same,growth inhibition,[9]; [17],7%
same,growth inhibition,[9]; [18],-1%
same,growth inhibition,[9]; at 50.0 µM,99.3% (active)
same,growth inhibition,[10]; at 1.2 µM,2%
same,growth inhibition,[10]; at 3.7 µM,9%
same,growth inhibition,[10]; [17],12%
same,growth inhibition,[10]; at 11.0 µM,10%
same,growth inhibition,[10]; at 33.0 µM,12%
same,growth inhibition,[10]; [18],41%
same,growth inhibition,[10]; at 50.0 µM,99.2% (active)
same,growth inhibition,[10]; at 100.0 µM,47%
same,growth inhibition,[11]; at 1.2 µM,1%
same,growth inhibition,[11]; at 3.7 µM,7%
same,growth inhibition,[11]; at 11.0 µM,20%
same,growth inhibition,[11]; at 33.0 µM,17%
same,growth inhibition,[11]; at 100.0 µM,17%
same,growth inhibition,[12]; at 1.2 µM,-2%
same,growth inhibition,[12]; at 3.7 µM,4%
same,growth inhibition,[12]; at 11.0 µM,8%
same,growth inhibition,[12]; at 33.0 µM,11%
same,growth inhibition,[12]; at 100.0 µM,30%
same,growth inhibition,[16]; at 1.2 µM,3%
same,growth inhibition,[16]; at 3.7 µM,13%
same,growth inhibition,[16]; at 11.0 µM,16%
same,growth inhibition,[16]; at 33.0 µM,19%
same,growth inhibition,[16]; at 100.0 µM,35%
same,growth inhibition,[13]; [17],18%
same,growth inhibition,[13]; [18],31%
same,growth inhibition,[13]; at 50.0 µM,99.4% (active)
